# C diff growth = C. difficile growth inhibitors, primary screen, HTS | growth activity, negative = inhibition, % at 16 µg/mL (by protocol) | 86,000 compounds, 0.25% hits | AID 1259249, 2017 | Clostridium difficile clinical isolate growth, OD600, 24 h; hits give low values;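 active = mean growth activity at or below -80% and every replicate also at or below -80%; inconclusive = mean at or below -80% but some replicate above -80%; inactive = mean growth activity above -80%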;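 note: 0% = DMSO wells and -100% = levofloxacin 16 µg/mL wells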
# T cruzi growth-1 = T. cruzi intracellular proliferation inhibitors, primary screen, cell-based, beta-gal Tulahuen parasites, NIH3T3 host, luminescence; AID 624255, 2012; T. cruzi beta-gal in NIH3T3, GalScreen luminescence, 90 h; inhibition, % at 8.34 µM; 77,000 compounds, 5.9% hits;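 active = mean inhibition above about 93%, with at least 55% of replicates each passing it, limit read from the data, passing the limit was not always enough; inconclusive = only one of those two conditions holds; inactive = neither condition holds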
# Pf Dd2 growth = P. falciparum Dd2 growth inhibitors, primary screen, SYBR Green fluorescence, single dose replicates; 72 h; hits give low values; AID 1159554, 2015; activity change, % at 10 µM; 94,000 compounds, 2.3% hits; in the data active = activity change below about -80%; inconclusive = no clear call, values can overlap the other calls
# T cruzi growth-2 = T. cruzi intracellular proliferation inhibitors, confirmation, cell-based, NIH3T3 host, beta-gal parasite, luminescence, cherry-pick | shares compounds with T cruzi growth-1 | inhibition, % at 8.35 µM | T. cruzi beta-gal in NIH3T3, GalScreen luminescence, 90 h | 5,600 compounds, 72% hits;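 active = mean replicate inhibition above about 95% and at least 55% of replicates individually reaching it, limit read from the data; inconclusive = only one of the two criteria is met; inactive = neither criterion is met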
# T cruzi growth-3 = inhibitors of intracellular T. cruzi replication, confirmation, NIH3T3 host cells, beta-gal parasites, cherry-pick, set 2; shares compounds with T cruzi growth-1; T. cruzi beta-gal in NIH3T3, GalScreen luminescence, 90 h; inhibition, % at 2.09 µM; 5,600 compounds, 21% hits;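 active = mean inhibition above about 95%, with at least 55% of replicates also reaching it, limit read from the data; inconclusive = meets just one of the two conditions; inactive = meets neither condition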;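 note: plate controls were neutral control median for no effect and positive control median for full effect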
# NIH3T3 tox = cytotoxicity in mouse NIH/3T3 fibroblasts, confirmation, cytotoxicity control for T. cruzi proliferation inhibitor project, cell-based, cherry-pick, single point. NIH/3T3 viability, CellTiter-Glo ATP luminescence, 90 h. cytotoxicity (signal decrease), % at 8.35 µM. AID 651742, 2012. shares compounds with T cruzi growth-1. 5,600 compounds, 14% hits;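 active = mean signal decrease across replicates above about 35% based on untreated-well scatter, with enough replicates individually passing, limit read from the data; inconclusive = no rule stated though some were filed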;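 note: 0% = median of neutral control wells and 100% = median of positive control wells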
# 3T3 cytotox 2 = NIH/3T3 fibroblast cytotoxicity, confirmation, cytotoxicity control, cell-based, cherry-pick, single point, set 2; shares compounds with T cruzi growth-1; NIH/3T3 viability, CellTiter-Glo ATP luminescence, 90 h; inhibition, % at 24.9 µM; 5,600 compounds, 56% hits; AID 651744, 2012;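 active = mean loss of cell viability signal at or above a set limit, and enough replicates individually reaching it; inconclusive = meets only the mean limit or only the replicate share; inactive = meets neither condition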;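 note: 0% = median of neutral control wells and 100% = median of positive control wells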
# An asterisk follows results filed as active; ? = inconclusive; . = no result given. Compounds with a hit are over-represented: about 6.7% of the library has one in this group of screens.
SMILES,C diff growth,T cruzi growth-1,Pf Dd2 growth,T cruzi growth-2,T cruzi growth-3,NIH3T3 tox,3T3 cytotox 2
COc1cc(CN2C[C@@H]3N[C@H](C2)C3c2ccc(-c3cncnc3)cc2)cc(OC)c1 (stereo partly drawn),-1,.,-12,.,.,.,.
COc1ccccc1S(=O)(=O)N(C)C[C@H]1Oc2ncc(Br)cc2C(=O)N([C@@H](C)CO)C[C@H]1C,-5,.,43,.,.,.,.
C[C@@H]1CCCCO[C@@H](CN(C)C(=O)Nc2ccccc2)[C@H](C)CN([C@H](C)CO)C(=O)c2cc(NC(=O)c3ccncc3)ccc2O1,-4,13,-5,.,.,.,.
C[C@H]1CN([C@@H](C)CO)C(=O)c2cccc(NS(=O)(=O)c3cn(C)cn3)c2O[C@H]1CN(C)CC1CCCCC1,-2,43,-3,.,.,.,.
Cc1cccc(-c2ccc([C@H]3[C@@H](CO)N4CCCCN(Cc5cccnc5)C[C@H]34)cc2)c1,-5,99*,-55,97*,70,45*,105*
COc1ccccc1S(=O)(=O)N1CC[C@@H]2[C@@H](CO)N(C)c3ccc(-c4cccc(C#N)c4)cc3[C@@H]21,-1,97*,-7,106*,72,15,19
C[C@H](CO)N1C[C@H](C)[C@H](CN(C)Cc2ccc3c(c2)OCO3)Oc2ccc(NC(=O)Cc3ccccc3)cc2CC1=O,-2,106*,-28,39,-4,-9,17
O=C(c1ccccn1)N1CC2(C1)[C@H](c1ccccc1)[C@H](CO)N2C(=O)C1CCC1,-1,.,8,.,.,.,.
CCc1csc(N2[C@@H](C#N)[C@@H](c3ccc(C#Cc4ccc(F)cc4)cc3)[C@@H]2CO)n1,8,94,-47,.,.,.,.
CN1C(=O)c2cc(NC(=O)c3ccc(F)c(F)c3)ccc2OC[C@H]2O[C@@H](CC(=O)N[C@@H]3CCN(Cc4ccccc4)C3)CC[C@@H]21,30,98*,.,61,74,-2,7
C/C=C/c1ccc([C@@H]2[C@@H](CNC(=O)CC3CC3)N(C(=O)CC)[C@H]2CO)cc1,-7,113*,8,9,0,-16,20
N#Cc1cccc(-c2ccc(C3[C@@H]4CN(C(=O)C5CCCC5)C[C@H]3N4)cc2)c1 (stereo partly drawn),13,.,-69,.,.,.,.
COc1ccc(S(=O)(=O)N(C)C[C@@H]2OCCCC[C@H](C)Oc3ccc(NS(=O)(=O)c4cccs4)cc3C(=O)N([C@H](C)CO)C[C@@H]2C)cc1,1,-8,-39,.,.,.,.
Cc1cccc(S(=O)(=O)N2CC[C@@H]3[C@@H](CO)N(C)c4ccc(Br)cc4[C@@H]32)c1,4,73,-4,.,.,.,.
COCC(=O)N(C)C[C@H]1Oc2cc(C#CC3CCCC3)ccc2S(=O)(=O)N([C@H](C)CO)C[C@H]1C,.,-6,6,.,.,.,.
C[C@@H]1CN([C@@H](C)CO)C(=O)c2cccc(NC(=O)c3ccc(-c4nccs4)cc3)c2O[C@@H]1CN(C)Cc1ccc(-c2ccccc2)cc1,66,50,-78,.,.,.,.
O=C(C[C@@H]1CC[C@@H]2[C@H](COC[C@H](O)CN2Cc2ccccc2)O1)N[C@@H]1CCN(Cc2ccccc2)C1,2,77,-19,.,.,.,.
C[C@@H]1CN([C@H](C)CO)C(=O)c2cccc(NC(=O)c3nc4ccccc4s3)c2O[C@@H]1CN(C)Cc1ccc(-c2ccccc2)cc1,-1,111*,-48,107*,71,4,-9
C[C@@H]1CN([C@@H](C)CO)C(=O)c2cc(NC(=O)Nc3ccc(F)cc3)ccc2O[C@@H](C)CCCCO[C@H]1CN(C)CC1CCCCC1,7,115*,-78,92,78,9,104*
COc1cccc(NC(=O)N2CC3(C2)[C@H](c2ccccc2)[C@@H](CO)N3C(C)=O)c1,3,.,14,.,.,.,.
C[C@@H]1CCCCO[C@@H](CN(C)S(=O)(=O)c2ccccc2)[C@@H](C)CN([C@@H](C)CO)C(=O)c2cc(NS(=O)(=O)c3ccc(Cl)cc3)ccc2O1,-8,118*,-34,101*,74,5,18
C[C@@H]1CN([C@H](C)CO)S(=O)(=O)c2ccc(C#CC(C)(C)O)cc2O[C@H]1CN(C)Cc1ccccc1,-3,75,-23,.,.,.,.
C[C@H](CO)N1C[C@H](C)[C@@H](CN(C)C(=O)Nc2ccccc2)Oc2ncc(Br)cc2C1=O,3,52,-18,.,.,.,.
C[C@H](CO)N1C[C@H](C)[C@@H](CN(C)C(=O)C2CCC2)Oc2ncc(/C=C/c3ccccc3)cc2C1=O,-5,59,-64,.,.,.,.
COc1ccc(NC(=O)N(C)C[C@@H]2Oc3ccc(NC(=O)Nc4ccc(F)cc4)cc3CC(=O)N([C@@H](C)CO)C[C@H]2C)cc1,-2,16,-6,.,.,.,.
SMILES,C diff growth,T cruzi growth-1,Pf Dd2 growth,T cruzi growth-2,T cruzi growth-3,NIH3T3 tox,3T3 cytotox 2
CC(C)CC#Cc1cnc2c(c1)C(=O)N([C@@H](C)CO)C[C@@H](C)[C@@H](CN(C)Cc1ccc3c(c1)OCO3)O2,10,101*,-54,105*,77,33,93*
C[C@H](CO)N1C[C@H](C)[C@@H](CN(C)S(=O)(=O)c2ccc(F)cc2)Oc2cc(C#Cc3ccncc3)ccc2S1(=O)=O,4,93,-59,.,.,.,.
C[C@H](CO)N1C[C@H](C)[C@H](CN(C)Cc2ccc(Oc3ccccc3)cc2)Oc2ccc(NS(=O)(=O)c3ccc(Cl)cc3)cc2C1=O,36,?,-6,107*,64,0,104*
C[C@H]1CN([C@@H](C)CO)C(=O)c2cc(C#CC3CCCCC3)cnc2O[C@@H]1CN(C)S(=O)(=O)c1ccc(F)cc1,1,108*,-41,100*,91,13,95*
Cc1noc(C)c1NC(=O)N(C)C[C@H]1Oc2c(NC(=O)NC3CCCCC3)cccc2C(=O)N([C@H](C)CO)C[C@@H]1C,2,0,26,.,.,.,.
C[C@@H]1CCCCO[C@H](CN(C)S(=O)(=O)c2cccs2)[C@H](C)CN([C@H](C)CO)C(=O)c2cc(NC(=O)Nc3ccccc3)ccc2O1,3,108*,.,107*,26,12,5
C[C@H]1CN([C@@H](C)CO)C(=O)c2cc(C3=CCCCC3)cnc2O[C@@H]1CN(C)Cc1ccc(C(=O)O)cc1,-10,.,-13,.,.,.,.
